Assay outcomes as filed in PubChem BioAssay.
Most compounds without a hit are left out; they make up all but 0.49% or so of the library.
Vif-APOBEC3G blk – Vif-A3G binding inhibition; Q9HC16; HeLa A3G-eYFP + Vif (tagged APOBEC3G with the HIV-1 protein that degrades it), YFP fluorescence, overnight; Potency, µM (doses to about 46.1 µM), inactives show at the top dose activity, negative = active, most hits filed as inhibitors; 0.076% of 410,000 active; AID 602310; note: potency is the fitted concentration of half-maximal effect; % is set by controls: 0 for no effect and ±100 for the full control effect; nearly all actives have a fitted effect of over 60% in size
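Read-out is eYFP fluorescence (Ex 488/Em 500-530) from Vif-expressing HeLa A3G-eYFP cells; more signal means A3G escaped Vif-mediated degradation. Cells plated overnight, compound pinned in, incubated overnight at 37 deg C.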
Tb PGK inh – blocks T. brucei phosphoglycerate kinase | 0.043% of 380,000 active | P07378 | AID 602233 | PGK/GAPDH coupled, Kinase-Glo luminescence, 60 min | Potency, µM (doses to about 57.5 µM), for inactives: at the top dose activity change, negative = inhibition, usual class: inhibitors; note: potency is the fitted concentration of half-maximal effect; % is set by controls: 0 for no effect and ±100 for the full control effect; nearly all actives have a fitted effect of over 60% in size
Target sequence (P07378 whole entry, looked up): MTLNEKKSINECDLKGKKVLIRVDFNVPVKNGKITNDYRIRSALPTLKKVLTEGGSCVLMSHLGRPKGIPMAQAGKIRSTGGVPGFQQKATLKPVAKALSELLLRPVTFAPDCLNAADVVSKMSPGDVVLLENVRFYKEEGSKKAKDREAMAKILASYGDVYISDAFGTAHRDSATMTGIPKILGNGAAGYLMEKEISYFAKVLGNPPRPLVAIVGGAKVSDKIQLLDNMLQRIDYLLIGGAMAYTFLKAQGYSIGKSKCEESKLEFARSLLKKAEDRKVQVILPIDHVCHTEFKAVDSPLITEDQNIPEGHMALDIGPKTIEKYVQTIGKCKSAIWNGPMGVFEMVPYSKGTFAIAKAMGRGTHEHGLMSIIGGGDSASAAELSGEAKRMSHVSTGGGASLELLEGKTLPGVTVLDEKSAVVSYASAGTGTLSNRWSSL
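Recombinant glycosomal PGK reaction used 1,3-bisphosphoglycerate generated in-well by GAPDH (100nM final) in 100mM TEA pH 7.6, 5mM MgCl2, 0.01% Tween-20. After 60 minutes at room temperature, ATP was read by Kinase-Glo Plus luminescence end-point.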
Pin1 inh – human Pin1 inhibition | Q13526 | Pin1 FP peptide displacement, HiFluor488, 10 min | Potency, µM (titrated, usually from 115 µM), inactives show at the top dose activity, negative = inhibition, actives largely listed as inhibitors | 0.009% of 390,000 active | AID 504891; active = well fitted inhibition curve with a large enough effect in the polarisation, with a control signal flat, not every such curve was filed as active; inconclusive = small, poorly fitted or top-dose-only effect, or effect the other way, or a change in a side signal; inactive = no such curve, though single readings can be large or run the other way; the % refers to the polarisation; note: potency is the fitted concentration of half-maximal effect; % is set by controls: 0 for no effect and ±100 for the full control effect
LDHA block – inhibitors of human lactate dehydrogenase A; P00338; purified LDHA, NADH/diaphorase-resazurin fluorescence; hits give low values; activity change, % (values are at about 110 or 230 µM); 0.15% of 480,000 active; AID 1347041; in the data active = activity change below about -30%; inconclusive = mostly about -25% to -30%;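 note: plate controls were DMSO wells for no effect and wells without enzyme for full effect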
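LDH5 2 nM; NADH 0.06 mM, pyruvate 0.2 mM; 200 mM Tris pH 7.4, EDTA, Tween-20; 5 min RT. Detection: diaphorase 0.133 mg/mL + resazurin 37 µM, fluorescence ex540/em590 at 0 and 20 min; normalized to enzyme-free and DMSO wells.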
mIDH1 inhibitor – blocks human mutant IDH1 R132H enzyme. O75874. IDH1-R132H enzyme, NADPH consumption, diaphorase/resazurin fluorescence. Potency, µM (titrated, usually from 76.6 µM), for the others: top-dose activity change, negative = inhibition, usual class: inhibitors. 0.093% of 390,000 active; note: potency is the fitted concentration of half-maximal effect; % is set by controls: 0 for no effect and ±100 for the full control effect; nearly all actives have a fitted effect of over 65% in size
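IDH1-R132H (0.5 ug/mL dispensed) in pH 7.5 Tris buffer was preincubated 30 min with compound, then given a substrate mix of 0.016 mM NADPH and 2 mM alpha-KG for 80 min at room temperature; remaining NADPH was read by diaphorase/resazurin fluorescence.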
Vif-A3F inh – Vif-A3F binding inhibition; 0.2% of 390,000 active; HeLa A3F-eYFP + Vif (tagged APOBEC3F with the HIV-1 protein that degrades it), YFP fluorescence increase; Potency, µM (titrated, usually from 46.1 µM), for the others: at the top dose activity, negative = active; note: potency is the fitted concentration of half-maximal effect; % of control where 0% means no effect; nearly all actives have a fitted effect of over 65% in size
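HeLa cells stably expressing A3F-eYFP plus Vif, plated and incubated overnight at 37 deg C, then exposed to compounds overnight at 37 deg C. Blocked degradation read as raised yellow fluorescence (Ex 488/Em 500-530).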
IDH1 autofl – autofluorescence interference, mutant IDH1 hit counter-screen | shares compounds with mIDH1 inhibitor | Resorufin detection reagent fluorescence interference, cell-free | inhibition of signal, % at 51.2 µM | 750 tested, under 10 active | AID 623980;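 note: 0% = wells with normal resorufin and full inhibition = wells lacking resorufin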
IDH1 WT – wild-type IDH1 (human) inhibition counterscreen; shares compounds with mIDH1 inhibitor; WT IDH1 enzyme, NADPH diaphorase/resazurin fluorescence; Potency, µM (series often up to 115 µM), inactives show at the top dose activity change, negative = inhibition, hits mostly inhibitors; 9% of 750 active;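 note: potency is the fitted concentration of half-maximal effect; 0% = full WT IDH1 enzyme control and full inhibition = no enzyme wells; nearly all actives have a fitted effect of over 55% in size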
mIDH1 confirm – inhibits human mutant IDH1 enzyme in cherrypick confirmation | shares compounds with mIDH1 inhibitor | IDH1 R132H enzyme, NADPH diaphorase/resazurin fluorescence | Potency, µM (doses to about 76.6 µM), inactives show at the highest dose activity change, negative = inhibition, actives largely listed as inhibitors | 83% of 750 active; note: potency is the fitted concentration of half-maximal effect; nearly all actives have a fitted effect of over 50% in size
Active calls of the source: *; i = inactive; ? = inconclusive; nt = no result shown. Unless noted, calls come from the whole dose curve; as a rule, active = well fitted curve in the direction sought with a large enough effect; inconclusive = small, poorly fitted or top-dose-only effect, or another doubt; inactive = no such curve, though single readings can be large; an effect the other way counts as inactive or inconclusive.

SMILES	Vif-APOBEC3G blk	Tb PGK inh	Pin1 inh	LDHA block	mIDH1 inhibitor	Vif-A3F inh	IDH1 autofl	IDH1 WT	mIDH1 confirm
Cc1cccc(NC(=O)C2(C#N)C(c3ccccc3)C2(C)C(=O)c2ccc(Cl)cc2)c1 (configuration not stated)	nt	nt	nt	-2	nt	nt	nt	nt	nt
Cc1ccc(C(=O)/C=C/c2c[nH]c3ccccc23)cc1	-27%	nt	22%	0	12%	-8%	nt	nt	nt
COc1ccc(-c2n[nH]c3c2C(c2ccc(OC)c(OC)c2)N(c2ccccc2)C3=O)cc1 (configuration not stated)	-6%	i	15%	1	?	9%	10	2%	20µM*
CCc1cccc(C)c1Nc1c(-c2ccc(F)cc2)nc2sccn12	-4%	-8%	-3%	-5	40µM*	0%	3	7%	14µM*
CC(C)Cc1ccc(C(C)NC(=O)C(Cc2ccccc2)NC(=O)c2ccccc2)cc1 (configuration not stated)	nt	nt	nt	1	nt	nt	nt	nt	nt
CC(=O)Nc1sc(C)c(C)c1C(=O)OCC(=O)Nc1cccc(C)c1	-2%	-1%	4%	0	11%	?	nt	nt	nt
COc1cccc(CN2CCC(C(=O)N3CCN(Cc4ccc5c(c4)OCO5)CC3)CC2)c1	-1%	-3%	-10%	-33*	5%	-5%	nt	nt	nt
CCOc1ccccc1NC(=O)C(NCCN(C)C)c1ccccc1 (configuration not stated)	-2%	3%	0%	-41*	3%	-19%	nt	nt	nt
CCCCN(C)CC(O)Cn1cc(/C=C/C(=O)c2ccc(OCC)cc2)c2ccccc21 (configuration not stated)	-19%	-3%	?	13	2%	0%	nt	nt	nt
O=C1/C(=C/c2ccc3ccccc3c2)Cc2ccccc21	nt	nt	nt	10	nt	nt	nt	nt	nt
Cc1cc(C(=O)OC(C)C(=O)Nc2ccc(Cl)cc2F)c(C)o1 (configuration not stated)	nt	nt	nt	-8	nt	nt	nt	nt	nt
CC(C)(C)c1cc(CP(=O)(c2ccccc2)c2ccccc2)cc(C(C)(C)C)c1O	-8%	-10%	?	2	?	-30%	-1	-3%	28µM*
N#C/C(=C\c1ccc2ccccc2n1)c1nc2ccccc2s1	nt	nt	nt	8	nt	nt	nt	nt	nt
CC(=O)Nc1ccc2c3c(cccc13)C(=O)N(c1ccccc1)C2=O	5%	-3%	2%	-3	3%	?	nt	nt	nt
COCCN1C(=O)/C(=C/c2ccc(OCc3ccc(C(=O)O)cc3)c(OC)c2)SC1=Nc1ccccc1	-8%	-1%	nt	-1	21µM*	-7%	-1	79µM*	10µM*
COc1ccc(OC)c(N(C(=O)c2snc(C(N)=O)c2N)C(C(=O)NCc2ccccc2)c2ccc(O)cc2)c1 (configuration not stated)	-16%	-1%	6%	3	?	0%	2	0%	22µM*
